{"source": "paper PMC4336329", "about": "(PLoS ONE, 2015)", "note": "Out of some 310,000 compounds screened, about 2,200 (0.71%) showed an effect of 50% or more. The effect is printed as a negative number. The sample holds strong results, similar compounds and a random draw of the others, so the mix is not that of the screen.", "data": [{"molecular_target": "human ether-à-go-go-related gene (hERG) potassium channel (human, UniProt Q12809)", "sequence (Q12809 whole entry, looked up)": "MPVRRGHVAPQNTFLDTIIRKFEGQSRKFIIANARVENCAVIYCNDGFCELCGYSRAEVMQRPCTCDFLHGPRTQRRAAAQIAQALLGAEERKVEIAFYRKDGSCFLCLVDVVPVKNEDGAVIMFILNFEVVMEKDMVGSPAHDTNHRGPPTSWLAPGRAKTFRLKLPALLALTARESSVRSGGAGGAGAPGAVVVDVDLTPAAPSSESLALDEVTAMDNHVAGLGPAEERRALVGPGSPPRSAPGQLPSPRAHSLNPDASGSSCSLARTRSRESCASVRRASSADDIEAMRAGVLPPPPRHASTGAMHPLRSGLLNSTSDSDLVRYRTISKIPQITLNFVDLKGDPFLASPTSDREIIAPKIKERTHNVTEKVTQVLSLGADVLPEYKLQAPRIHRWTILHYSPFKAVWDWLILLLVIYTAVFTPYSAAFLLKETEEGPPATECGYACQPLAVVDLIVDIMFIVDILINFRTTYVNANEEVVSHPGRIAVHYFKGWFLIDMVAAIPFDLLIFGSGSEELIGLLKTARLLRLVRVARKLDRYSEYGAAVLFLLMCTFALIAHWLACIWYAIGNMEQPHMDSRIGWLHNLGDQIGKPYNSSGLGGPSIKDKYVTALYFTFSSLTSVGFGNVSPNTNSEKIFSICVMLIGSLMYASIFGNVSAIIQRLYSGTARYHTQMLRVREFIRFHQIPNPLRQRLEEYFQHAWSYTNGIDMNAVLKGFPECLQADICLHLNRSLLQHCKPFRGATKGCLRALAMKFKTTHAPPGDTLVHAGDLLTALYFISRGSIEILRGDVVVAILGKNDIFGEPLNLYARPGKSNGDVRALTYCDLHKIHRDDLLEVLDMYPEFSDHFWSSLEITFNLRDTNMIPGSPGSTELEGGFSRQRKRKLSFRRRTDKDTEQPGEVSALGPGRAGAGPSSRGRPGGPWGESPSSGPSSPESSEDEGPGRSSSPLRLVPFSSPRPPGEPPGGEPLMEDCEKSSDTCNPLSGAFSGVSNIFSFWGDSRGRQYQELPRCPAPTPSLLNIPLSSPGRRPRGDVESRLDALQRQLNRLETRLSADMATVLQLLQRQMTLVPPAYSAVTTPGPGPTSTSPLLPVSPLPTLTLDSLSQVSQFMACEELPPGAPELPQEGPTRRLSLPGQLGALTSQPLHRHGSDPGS", "assay": "primary screen, population patch clamp on CHO cells stably expressing hERG; higher = less effect of the substance", "units": {"hERG current change (%, negative = inhibition) at 1uM": "%"}, "values": [{"smiles": "COc1ccccc1OCC(O)Cn1c(=N)n(Cc2ccccc2)c2ccccc21.Cl", "note": "(stereo not drawn)", "hERG current change (%, negative = inhibition) at 1uM": -39.6}, {"smiles": "COc1ccccc1NC(=S)NC(=O)/C=C/c1cccs1", "hERG current change (%, negative = inhibition) at 1uM": 12.3}, {"smiles": "Cc1ccc(S(=O)(=O)N2CCN(C(=O)c3cc(S(=O)(=O)N(C)C)ccc3N3CCCC3)CC2)cc1", "hERG current change (%, negative = inhibition) at 1uM": 13.1}, {"smiles": "COc1ccc(CCNC(=O)Cc2cccs2)cc1", "hERG current change (%, negative = inhibition) at 1uM": 16.8}, {"smiles": "COc1cccc(CNn2c(-c3cccc(C)c3)nc3ccccc3c2=O)c1", "hERG current change (%, negative = inhibition) at 1uM": 6.03}, {"smiles": "COC(=O)CC1NCCc2cc(OC)c(OC)cc21", "note": "(stereo not drawn)", "hERG current change (%, negative = inhibition) at 1uM": 5.12}, {"smiles": "Cc1ccc(NS(=O)(=O)c2ccccc2Cl)c2c1CC(C)(C)O2", "hERG current change (%, negative = inhibition) at 1uM": 6.77}, {"smiles": "O=C(Nc1ccccc1)OCCOc1ccc(Br)cc1", "hERG current change (%, negative = inhibition) at 1uM": 11.2}, {"smiles": "Cc1cc(CN(C)C(=O)c2ccc(OC3CCN(CCc4ccccc4)CC3)cc2)on1", "hERG current change (%, negative = inhibition) at 1uM": -77.5}, {"smiles": "CC(C)Oc1ccc(CN2CCC(n3nccc3NC(=O)C3CC3)CC2)cc1", "hERG current change (%, negative = inhibition) at 1uM": -68.4}, {"smiles": "Cl.c1ccc(C(OCCN2CCNCC2)c2ccccc2)cc1", "hERG current change (%, negative = inhibition) at 1uM": 4.05}, {"smiles": "Cc1nc2nc(SCC(=O)N3CCOCC3)nn2c(C)c1Cc1c(F)cccc1Cl", "hERG current change (%, negative = inhibition) at 1uM": 3.11}, {"smiles": "O=C(O)CCC(=O)Nc1sc2c(c1C(=O)NCc1ccccc1)CCCC2", "hERG current change (%, negative = inhibition) at 1uM": 0.699}, {"smiles": "COc1ccc(C(=O)NC2CC2)cc1OC1CCN(Cc2ccccc2F)CC1", "hERG current change (%, negative = inhibition) at 1uM": -64.5}, {"smiles": "O=[N+]([O-])c1cc([N+](=O)[O-])c2nonc2c1Nc1ccc(O)cc1", "hERG current change (%, negative = inhibition) at 1uM": 2.03}, {"smiles": "COc1cccc(-c2ocnc2C(=O)Nc2ccc(N3CCOCC3)cc2N2CCOCC2)c1", "hERG current change (%, negative = inhibition) at 1uM": 15.6}, {"smiles": "COc1ccc(OC)c(CN2CCN(C(=O)Cc3ccccc3)CC2)c1.O=C(O)C(=O)O", "hERG current change (%, negative = inhibition) at 1uM": 17.6}, {"smiles": "CS(=O)(=O)Nc1ccc(C2=NN(S(=O)(=O)c3ccc(F)cc3)C(c3ccco3)C2)cc1", "note": "(stereo not drawn)", "hERG current change (%, negative = inhibition) at 1uM": -15.6}, {"smiles": "CCOC(=O)Cn1nc(C)c(NC(=O)COc2ccc(OC)cc2)c1C", "hERG current change (%, negative = inhibition) at 1uM": 4.48}, {"smiles": "Cn1nnnc1SCC(=O)NC(C)(C)C", "hERG current change (%, negative = inhibition) at 1uM": 7.36}, {"smiles": "CN(C)CCN(Cc1ccccc1)c1ccccn1.Cl", "hERG current change (%, negative = inhibition) at 1uM": -19.1}, {"smiles": "Cc1ccccc1-c1ccc(/C=C2/SC(N3CCOCC3)=NC2=O)o1", "hERG current change (%, negative = inhibition) at 1uM": -3.7}, {"smiles": "Nc1cccc2c1C(=O)N(C(=O)c1ccc(Cl)c(S(=O)(=O)N3CCCCCC3)c1)C2=O", "hERG current change (%, negative = inhibition) at 1uM": 13.1}, {"smiles": "COc1ccccc1CNC(=O)CN1CCC(NC(=O)c2ccccc2F)CC1.Cl", "hERG current change (%, negative = inhibition) at 1uM": 1.06}, {"smiles": "O=C(Nc1ccc(F)cc1)N(Cc1cccs1)Cc1cc2cc3c(cc2[nH]c1=O)OCO3", "hERG current change (%, negative = inhibition) at 1uM": 16.6}, {"smiles": "COc1ccc(-c2coc3c(CN4CCCCC4C)c(O)ccc3c2=O)cc1", "note": "(stereo not drawn)", "hERG current change (%, negative = inhibition) at 1uM": 7.15}, {"smiles": "CCCN(CCC)CCCNC(=O)c1ccc(CS(=O)(=O)c2c(Cl)cccc2Cl)o1", "hERG current change (%, negative = inhibition) at 1uM": -59.1}, {"smiles": "O=C(CSc1nnc(-c2ccc(O)cc2)o1)Nc1cccc(O)c1", "hERG current change (%, negative = inhibition) at 1uM": 17.7}, {"smiles": "COc1cc(C(=O)NC2CCN(Cc3ccccc3)CC2)cc(Cl)c1OC", "hERG current change (%, negative = inhibition) at 1uM": -1.24}, {"smiles": "CN1/C(=C\\C=Nc2ccccc2)C(C)(C)c2ccccc21", "hERG current change (%, negative = inhibition) at 1uM": -65}, {"smiles": "Cc1ccc(C(=O)COC(=O)c2ccc3c(c2)C(=O)N(c2cccc4ncccc24)C3=O)cc1C", "hERG current change (%, negative = inhibition) at 1uM": 4.09}, {"smiles": "COc1ccc(CN(C)C(=O)c2cc(S(=O)(=O)N3CCCCCC3)ccc2OC)cc1OC", "hERG current change (%, negative = inhibition) at 1uM": 4.44}, {"smiles": "O=S(=O)(NCC(c1cccnc1)N1CCN(Cc2ccccc2)CC1)c1ccccc1", "note": "(stereo not drawn)", "hERG current change (%, negative = inhibition) at 1uM": -52.4}, {"smiles": "CCOC(=O)c1sc2nc(C)nc(N3CCCCC3C)c2c1C", "note": "(stereo not drawn)", "hERG current change (%, negative = inhibition) at 1uM": -5.1}, {"smiles": "Cc1ccc(CCN2CC(C(=O)NCCCN3CCOCC3)CC2=O)cc1", "note": "(stereo not drawn)", "hERG current change (%, negative = inhibition) at 1uM": 16.5}, {"smiles": "Cc1cccc(OCCNC(=O)CCNS(=O)(=O)c2ccc3ccccc3c2)c1", "hERG current change (%, negative = inhibition) at 1uM": 6.04}, {"smiles": "Cc1ccc(CNC(=O)CSc2nc3c(sc4ccccc43)c(=O)n2CCCN2CCCC2)cc1", "hERG current change (%, negative = inhibition) at 1uM": -57.9}, {"smiles": "O=C1CC2(CCN(C(=O)c3ccccc3F)CC2)Oc2ccccc21", "hERG current change (%, negative = inhibition) at 1uM": -47.9}, {"smiles": "COc1ccc(Br)cc1C(=O)Nc1cccc(C)c1C", "hERG current change (%, negative = inhibition) at 1uM": 2.14}, {"smiles": "CCOc1ccc(C(=O)CCC(=O)Nc2ccccc2C)cc1", "hERG current change (%, negative = inhibition) at 1uM": 12.5}, {"smiles": "CC(C)c1ccc(N(CC(=O)Nc2ccc(S(=O)(=O)N3CCOCC3)cc2)S(C)(=O)=O)cc1", "hERG current change (%, negative = inhibition) at 1uM": 21.3}, {"smiles": "CN1CCN(CC(=O)Nc2ccc(Cl)cc2C(=O)c2ccccc2)CC1", "hERG current change (%, negative = inhibition) at 1uM": -83.3}, {"smiles": "Cc1c(C(=O)OCC(=O)NCc2ccco2)oc2ccccc12", "hERG current change (%, negative = inhibition) at 1uM": 10.1}, {"smiles": "COc1ccc(C(=O)C2CCCN(Cc3c[nH]c4ccccc34)C2)c(OC)c1", "note": "(stereo not drawn)", "hERG current change (%, negative = inhibition) at 1uM": -58.8}, {"smiles": "COc1ccc(CCNC(=O)CO/N=C/c2cc3c(cc2Br)OCO3)cc1OC", "hERG current change (%, negative = inhibition) at 1uM": 14.5}, {"smiles": "OCCC1CN(Cc2cccn2-c2nccs2)CCN1Cc1ccccc1", "note": "(stereo not drawn)", "hERG current change (%, negative = inhibition) at 1uM": -21.7}, {"smiles": "C/C(=N\\Nc1cccc2cccnc12)c1ccc[nH]1", "hERG current change (%, negative = inhibition) at 1uM": 6.24}, {"smiles": "O=[N+]([O-])c1ccc(OCC(O)CNCCNc2nccc(C(F)(F)F)n2)cc1", "note": "(stereo not drawn)", "hERG current change (%, negative = inhibition) at 1uM": -77.9}]}]}
